Out of some 3,600 compounds screened, about 900 (25%) were called active. No rule for the calls is given here. Not all results are given here. Potency and affinity values are given separately.
Target: Protein Tat (Human immunodeficiency virus type 1 group M subtype B (isolate HXB2)) (UniProt P04608)
Test: inhibitors of Tat binding to TAR RNA, dose response, counter-screen for Vif-APOBEC3G degradation inhibitor project, biochemical, fluorescence polarization, FAM-labeled TAR RNA (AID 1117361)
Details: outcome: dose series up to 100 µM unless noted; series mostly up to 100 µM; inhibition: at the top concentration

Row | Structure (SMILES) | outcome | inhibition
1 | CCN(CC)Cc1cc(Nc2c3ccccc3nc3c4ccccc4n(C)c23)cc(CN(CC)CC)c1O | inactive | 
2 | Clc1ccc(-n2ncc3c(NCc4ccccn4)ncnc32)cc1 | inactive | 
3 | COc1ccccc1C(C#N)N1N=C(C)CC1(C)C (stereo unspecified) | inactive | 
4 | CSc1nc2ccc3nc(NC(=O)c4ccccc4)sc3c2s1 |  | 8.11% (inactive)
5 | CCOc1ccc(C(=O)NC(=S)Nc2ccc(N3CCC(C)CC3)cc2)cc1[N+](=O)[O-] |  | 10.7% (inactive)
6 | CCCCN(C(=O)c1ccccc1OCc1ccc(F)cc1)c1c(N)n(CC(C)C)c(=O)[nH]c1=O |  | 5.68% (inactive)
7 | CC(C)c1ccc(SCc2noc(C(=O)NCC3CCCO3)c2C(=O)O)cc1 (stereo unspecified) | inactive | 
8 | CCN1C(=O)/C(=C/N2CC(C)CC(C)C2)SC1=S (stereo unspecified) | inactive | 
9 | Cc1ccccc1N1C(=O)C2ON(c3ccccc3)C(c3cccnc3)C2C1=O (stereo unspecified) |  | 26.6% (inactive)
10 | CC1=CCC(/C=N\Nc2nnc3c(n2)[nH]c2ccccc23)CC1 (stereo unspecified) |  | 10.9% (inactive)
11 | CCOC(=O)c1nc2sc(C)c(C)c2c(=O)[nH]1 | inactive | 
12 | CCN1C(=O)c2ccccc2S(=O)c2ccc(C(=O)N3CCCC3)cc21 (stereo unspecified) | inactive | 
13 | Cc1cccc(N2CCN(CC(=O)NCC3CCCCC3)CC2)c1C | inactive | 
14 | Nc1nc(-c2ccc(F)cc2)cc(C(F)(F)F)n1 |  | 4.05% (inactive)
15 | O=C(CN1C(=O)c2ccccc2C1=O)OC(C(=O)c1ccc(Cl)cc1)c1ccccc1 (stereo unspecified) |  | 1.36% (inactive)
16 | COc1ccc(NC(=O)c2ccccc2NC(=O)CSc2ccc(Cl)cc2)cc1 |  | 13.5% (inactive)
17 | Cc1cc(NC(=O)c2ccccc2F)n(-c2nc3ccccc3[nH]2)n1 |  | 2.05% (inactive)
18 | CC(C)(C)NC(=O)NC(=O)COc1ccccc1C#N |  | 4.73% (inactive)
19 | CC1CN(C(=O)N[C@@H](Cc2ccccc2)C(=O)O)CC(C)O1 (stereo partly specified) | inactive | 

Row | Structure (SMILES) | outcome | inhibition
20 | Cc1ccc(CC(NC(=O)c2ccccc2)C(=O)NC(C)C(=O)O)cc1 (stereo unspecified) |  | 5.41% (inactive)
21 | O=C(CSc1nc2ccccc2c(=O)n1NC(=O)Cc1ccccc1)NCc1ccccc1 |  | 1.36% (inactive)
22 | C=C(Br)Cn1c(CC)nc2ccccc21 | inactive | 
23 | COC(=O)Cc1cc(=O)n2[nH]c(C)cc2n1 |  | 19.8% (inactive)
24 | CCOC(=O)Cc1csc(N/N=C\c2cccc(Br)c2)n1 |  | 2.03% (inactive)
25 | CC(=O)N1CCc2cc(S(=O)(=O)NCCC(=O)Nc3cc(C)cc(C)c3)ccc21 | inactive | 
26 | Oc1ccccc1-c1cc(C(F)(F)C(F)F)[nH]n1 | inactive | 
27 | OC(CN1CCN(c2ccccc2)CC1)c1ccc2c(c1)CCN2 (stereo unspecified) |  | 18.2% (inactive)
28 | CCc1ccc(-c2nc(SCC(=O)c3c(N)n(C4CC4)c(=O)[nH]c3=O)n[nH]2)cc1 | inactive | 
29 | COc1ccc(CC(=O)OCC(=O)NCc2ccco2)cc1OC | inactive | 
30 | O=C(COC(=O)Cc1ccc(Cl)cc1)NCc1ccco1 |  | 17.7% (inactive)
31 | COc1cc(C(=O)Nc2ccc(N3CCCS3(=O)=O)cc2)c([N+](=O)[O-])cc1OC |  | 3.67% (inactive)
32 | Cc1cc(O)c(-c2n[nH]c3c2C(c2cccc(O)c2)N(Cc2cccnc2)C3=O)cc1Cl (stereo unspecified) | inactive | 
33 | CCCn1c2ccccc2c2nnc(SC(CC)C(=O)Nc3sc4c(c3C#N)CCCC4)nc21 (stereo unspecified) |  | 8.87% (inactive)
34 | N#Cc1c(NC(=O)CSc2nnnn2C2CCCCC2)sc2c1CCCC2 | inactive | 
35 | CCCC(C)NC(=O)CSCc1ccc(OC)cc1 (stereo unspecified) | inactive | 
36 | CCNc1nc(NCC)nc(OCCNS(=O)(=O)c2cc(C)ccc2C)n1 |  | 2.7% (inactive)
37 | COc1ccccc1C=NC(CO)C(O)c1ccc([N+](=O)[O-])cc1 (stereo unspecified) |  | 7.43% (inactive)
38 | Cc1c(NC(=O)NCCN2C(=O)C3C4C=CC(C4)C3C2=O)c(=O)n(-c2ccccc2)n1C (stereo unspecified) |  | 4.05% (inactive)

Row | Structure (SMILES) | outcome | inhibition
39 | O=C(NCN1C(=O)C2C3C=CC(C3)C2C1=O)OC1CCCCC1 (stereo unspecified) | inactive | 
40 | C=CCc1c(C)nc2c(C(=O)O)cnn2c1C |  | 4.34% (inactive)
41 | Cc1ccccc1-c1nc(CN2CCC(C(=O)N3CCN(c4ccccn4)CC3)CC2)c(C)o1 |  | 13.6% (inactive)
42 | COc1ccc(-c2cc(-c3ccccc3)c(C#N)c(S(C)=O)n2)cc1 (stereo unspecified) | inactive | 
43 | Cc1cccc(C)c1NC(=O)c1ccc(-n2cnnn2)cc1 |  | 22.5% (inactive)
44 | COc1ccc(C2=NOC(C(=O)NCc3cccs3)C2)cc1OC (stereo unspecified) | inactive | 
45 | Cc1cccc(N2C(=O)CN=C2Nc2nc(C)cc(C)n2)c1 |  | 4.73% (inactive)
46 | COc1ccc(/C=N/OCC(=O)Nc2cc(C)on2)cc1OC | inactive | 
47 | O=C(Nc1ccc(N2CCCCC2)cc1)c1cc([N+](=O)[O-])cc([N+](=O)[O-])c1 | inactive | 
48 | COC(=O)C1CCN(c2ccc([N+](=O)[O-])cc2)CC1 | inactive | 
49 | CC1(C)Cc2ccccc2C(/C(=N/O)C(N)=O)=N1 | inactive | 
50 | COc1ccc2cnn(CCOc3cc(C)ccc3C(C)C)c(=O)c2c1OC |  | 1.65% (inactive)
51 | Cc1nc(N(C)C)c2sc(=S)n(C)c2n1 | inactive | 
52 | Cc1cccc(NC(=O)CSc2nnc(CCC(=O)Nc3ccc(C)c(Cl)c3)n2C)c1 |  | 4.34% (inactive)
53 | CCCCc1nccn1CCn1ccnc1CCCC |  | 6.14% (inactive)
54 | CCc1ccc(C2C(C(C)=O)=C(C(=O)OC)Nc3nnnn32)cc1 (stereo unspecified) |  | 7.5% (inactive)
55 | COc1ccc(S(=O)(=O)Nc2cc(SCC(=O)O)c(O)c3ccccc23)cc1 |  | 0.33% (inactive)
56 | COC(=O)COc1ccc(S(=O)(=O)Nc2ccc(C(N)=O)cc2)cc1C | inactive | 

— PubChem BioAssay AID1117361 (Southern Research Institute, 2015)
